aSyn 5UTR act = Activators via SNCA 5'UTR binding, MLPCN; activity score, % (tested at 7.5 µM), hits read low; 7.1% of 300,000 active; AID 1814, 2009; alpha-synuclein 5'UTR reporter, activators screen; in the data active = activity score below about -60%
* marks the source's active call; other numbers are inactive results. Only a sample is shown.

SMILES	aSyn 5UTR act
Fc1ccc(CSc2nnc(-c3cccs3)o2)cc1	-88*
COc1ccc(OCC(=O)Nc2cccc(-c3nc4ccccc4o3)c2)cc1	-151*
O=C(Nc1nccs1)c1ccc(-c2cccc([N+](=O)[O-])c2)o1	-175*
COC(=O)c1c(NC(C)=O)sc(C(=O)Nc2ccccc2)c1C	-85*
CCc1nc2oc3cc(OC)ccc3c(=O)c2c(=O)n1-c1ccccc1	-124*
O=c1c2c(nc3cc(-c4ccc(Br)cc4)[nH]n13)CCCC2	-95*
Cc1cccnc1NC(=O)NC(=O)c1ccc(C(C)(C)C)s1	-169*
CCOc1ccc2oc(C(=O)Nc3cc(C)ccn3)c(C)c2c1	-67*
c1ccc(CSc2nnnn2-c2ccc3c(c2)OCCO3)nc1	-71*
C#Cc1cccc(NC(=O)c2ccc(Cl)cc2Cl)c1	-185*
CCOC(=O)N/N=C\C=C\c1ccc2c(c1)OCO2	-121*
COc1cccc(Nc2nc(-c3ccc4c(c3)OCCO4)cs2)c1	-227*
CCc1ccc(C(=O)Cc2cc3cccc(OC)c3oc2=O)cc1	-105*
COc1ccc2cc3cc(C(=O)NCCCN4CCc5ccccc5C4)sc3nc2c1	-198*
O=C(c1ccc(Cl)cc1)c1cc([N+](=O)[O-])ccc1N1CCOCC1	118
Cc1ccc(NCCC(=O)c2cccc([N+](=O)[O-])c2)c(C)c1	-201*
Cc1conc1NC(c1cccs1)c1ccc2cccnc2c1O (stereo not drawn)	66
COc1nc(N/N=C/c2ccc(-c3ccccc3[N+](=O)[O-])o2)nc(N2CCOCC2)n1	-105*
CCCCCC(=O)Nc1nc2ccccc2[nH]1	-177*
Cc1cc(C)nc(-n2nc(C)c(Sc3ccc(F)cc3)c2N)n1	-182*
O=C(O)c1ccccc1C(=O)Nc1ccc(Oc2cccc3ccccc23)cc1	94
CC(C)(C)n1cnc2cc(NC(=O)c3ccc(Cl)cc3)ccc21	-138*
Cc1cccc(NS(=O)(=O)c2ccc(-c3cnc(C4CC4)o3)cc2)c1C	100
CC(=O)c1ccc(NS(=O)(=O)c2c(C)cc(C)cc2C)cc1	-102*
Cc1ccc(C=Nc2ccc(N(C)C)cc2)o1	-139*
SMILES	aSyn 5UTR act
Oc1ccccc1C(Nc1nccs1)c1ccc2cccnc2c1O (stereo not drawn)	77
COc1cc(/C=C/c2ccc3cccc(O)c3n2)cc(Cl)c1OC	-88*
COc1ccc(C(=O)Nc2cccc3cccnc23)cc1OC	-72*
Cc1ccc2nc(-c3ccc(NC(=O)c4ccco4)cc3)[nH]c2c1	-163*
COc1cc(OC)cc(C(=O)NCC(=O)Nc2ccc(-c3ccccc3)cc2)c1	-195*
CSc1nsc(SCC(=O)Nc2ccc3c(c2)OCCO3)n1	-136*
CCCCN(CC)CCNC(=O)c1cc2c(=O)n(C)c3ccccc3c2s1	-67*
O=C(/C=C/c1ccc[nH]1)c1ccccc1	-64*
COc1ccccc1OCC(=O)N/N=C1\CCc2ccccc21	-143*
CCC(NC(=O)c1cc(COc2ccc(OC)cc2Cl)on1)c1ccncc1 (stereo not drawn)	-71*
COc1ccc(NC(=O)CSc2nc(SC)ns2)cc1	-145*
Cc1ccc(/C=N/NC(=O)NC2CCCCC2)o1	-66*
CC(C)COC(=S)Nc1ccccc1	-83*
O=[N+]([O-])c1cccc(-c2nnc(SCc3cccnc3)o2)c1	-62*
Nc1c(Cl)ncnc1N/N=C/c1ccnc2ccccc12	-68*
Cc1cccc(/C(N)=N/OC(=O)c2ccoc2C)c1	-116*
Cc1ccsc1CN(C)C(=O)C1CCC(=O)N(CCc2cccc(F)c2)C1 (stereo not drawn)	-91*
COc1cccc(-n2ccnc2SCC(=O)Nc2nccs2)c1	-73*
O=c1[nH]cnc2nn(-c3ccccc3)nc12	-82*
COc1cc(NC(=O)c2cc3nc(C)cc(C)n3n2)c(OC)cc1Cl	-214*
O=C1CCC2S/C(=C/Nc3ccc(C(F)(F)F)cc3)C(=O)N12 (stereo not drawn)	99
Cc1cc(C(=O)NC2CCC(C)CC2)c(C)o1 (stereo not drawn)	-110*
CCOc1cc(/C=N/NC(N)=S)cc(Br)c1OCc1ccccc1C	-74*
CCCCCc1ccc(-c2ccc(/C=C/C(=O)O)cc2)nc1	79
CCCCOc1ccc(NC(=O)c2cnc(C)cn2)cc1	-113*
SMILES	aSyn 5UTR act
COc1ccc(N/C=C\C(=O)c2ccc(Br)cc2)cc1OC	-108*
COc1cc(N/N=C(\C)c2ccc(N)cc2)nc(-c2ccccc2)n1	-62*
Cn1c(-c2ccccc2)cc2c3no[n+]([O-])c3ccc21	-69*
O=C(/C=C/c1ccco1)NC1=NCCS1	-108*
CCOc1ccc(-c2cc(CCCC(=O)NCCc3ccc(OC)c(OC)c3OC)no2)cc1	57
Cc1cc(C)c(C(=O)/C=C/c2ccc(C(C)C)cc2)c(=O)[nH]1	-91*
Cc1ccc2c(c1)cc1c(=O)[nH]ncn12	-67*
COC(=O)c1ccc(NC(=O)C2CCCO2)cc1 (stereo not drawn)	-64*
Nc1n[nH]c(N)c1N=Nc1ccc(Cl)cc1Cl	-74*
Cc1[nH]nc(Nc2ccc(C(C)C)cc2)c1[N+](=O)[O-]	-151*
O=C(OCc1nc2ccccc2s1)c1cnccn1	-134*
Cc1c(C(=O)Nc2ccccc2F)cnn1-c1ccccc1	-163*
Cc1ccc(NC(=O)c2noc3c2CCc2ccccc2-3)cc1	-205*
CCOC(=O)c1sc(NC(=O)c2sccc2C)cc1C	-82*
CCS(=O)(=O)c1ncc(Cl)c(C(=O)Nc2ccc(S(=O)(=O)N3CCC(C)CC3)cc2)n1	65
C=COC(=O)c1sc2nc(C)cc(C)c2c1N	-62*
COc1cc2[nH]c(-c3ccc(C)cc3)cc(=O)c2cc1OC	-75*
Cc1ccc(C)c(NC(=S)N=Nc2c(O)n(C)c3ccc(S(=O)(=O)N4CCOCC4)cc23)c1	78
CCNC(=S)NNC(=O)c1cc(-c2cccc(OCC)c2)nc2ccccc12	-89*
COc1ccc(OC)c(Nc2nc(-c3sc(NC(=O)c4ccccc4)nc3C)cs2)c1	-244*
O=C(O)c1ccc(N/N=C/C=C/c2ccccc2[N+](=O)[O-])cc1	-127*
CCOC(=O)CSc1nc(-c2ccc3c(c2)OCO3)ccc1C#N	-113*
CCCN1CCC(=O)N(CCSc2ccc(C)cc2)CC1	-79*
O=C(c1ccccc1)c1coc2ccc(O)c(Cl)c12	-96*
COc1ccc2nc(Nc3nc(C)c(C(C)=O)s3)sc2c1	-186*
SMILES	aSyn 5UTR act
O=c1c2c3c(sc2nc(NCCO)n1Cc1ccco1)CCCCC3	-118*
N=C1C(c2nc3ccccc3[nH]2)=C(O)CN1C1CCCCC1	-116*
O=C(Nc1ccccc1F)Nc1ccccc1F	-239*
Cn1cccc1/C=C1\Cc2ccccc2C1=O	-142*
COc1cccc(CNC(=O)CCS(=O)(=O)c2ccc3c(c2)NC(=O)CO3)c1	99
COc1cccc(CN2C(=O)C3(C(C#N)=C(N)OC4=C3C(=O)CCC4)c3ccccc32)c1 (stereo not drawn)	63
Nc1cc(Cl)ccc1Oc1ccc2ccccc2c1	-138*
O=C(COc1ccccc1)Nc1ccc2c(c1)nc1n2CCSC1	-125*
CCCNc1nc(Cl)nc(Nc2ccc(Cl)cc2)n1	-63*
C/C(CC(=O)Nc1ccc(Cl)cc1C(F)(F)F)=N\NC(=O)c1ccccn1	-127*
